According to PubChem BioAssay (NCATS):
Inconclusive results are not listed. The source made the active and inactive calls. Calls follow the shape of the dose curve; as a rule, active = well fitted cell-killing curve with a large enough effect; inconclusive = small, poorly fitted or top-dose-only effect; inactive = flat fitted curve, though single readings scatter.

Experiment: Cellular viability qHTS for adrenocortical cancer (ACC) cell line SW-13 (AID 1963989); also: nearly all actives have a fitted effect of over 65% in size;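 as to activity (max response): cells grown in serum-free medium with ITS supplement; % is scaled to controls: 0 for no effect and ±100 for the full control effect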
Settings: SW-13 ACC cells viability, CellTiter-Glo, 48 h; activity (max response): stronger effect = lower value
In short: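 48 h treatment, SW-13 in ITS/DMEM serum-free; doses up to 46 uM; readout CellTiter-Glo luminescence; curve fit four-parameter logistic.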
Potency is read from the fitted curve at half-maximal effect.

SMILES | activity (max response) | Potency
COc1ccccc1C(=O)Nc1cc2c(cc1N1CCCCC1)n(C)c(=O)n2C | -17.1% (inactive) | –
CCC[C@H](N[C@H]1CCc2cc(F)cc(F)c2C1)C(=O)Nc1cn(C(C)(C)CNCC(C)(C)C)cn1 | – | 14.1 µM (active)
Cc1ccc(S(=O)(=O)Nc2cc(C(F)(F)F)ccc2C(=O)Nc2nc(-c3ccccc3)cs2)cc1 | – | 2.24 µM (active)
CC(/C=C/C(=O)NO)=C\[C@@H](C)C(=O)c1ccc(N(C)C)cc1 | – | 6.31 µM (active)

Experiment: Cellular viability qHTS for adrenocortical cancer (ACC) cell line NCI-H295R (AID 1963990); also: nearly all actives have a fitted effect of over 60% in size;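 as to activity change, negative = viability loss: 0% = DMSO only wells and -100% = full killing with cytotoxic reference compound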
Settings: CellTiter-Glo ATP luminescence, 48 h; series mostly up to 46.1 µM; activity change, negative = viability loss: at the top concentration
In short: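 Compound titrations (up to 46 uM final) are applied to NCI-H295R cultures for 48 h at 37C. Viable cell number is estimated by CellTiter-Glo signal, normalised to DMSO and doxorubicin controls.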

SMILES | Potency | activity change, negative = viability loss
NC[C@@](O)(c1ccc(Cl)cc1)c1ccc(-c2cn[nH]c2)cc1 | 10 µM (active) | –
CCN(C(=O)c1ccccc1OC)c1cc2c(cc1N1CCNC[C@H]1C)n(C)c(=O)n2C | – | -8.03% (inactive)
NC(=O)c1ncn([C@@H]2O[C@H](CO)[C@@H](O)[C@H]2O)c1O | inactive | –
COc1ccc(CNC(=O)c2cc(-c3cncc(Cl)c3)cnc2-c2ccccn2)nc1OC | – | -12.2% (inactive)
CC(C(=O)O)c1ccc2c(c1)[nH]c1ccc(Cl)cc12 (stereo not given) | – | -23.9% (inactive)
COc1ccc(Cc2cnc(N)nc2N)cc1OC | – | -4.1% (inactive)
CN(C)CCOc1ccccc1Cc1ccccc1 | – | -0.163% (inactive)
Cc1oc(=O)oc1COC(=O)[C@@H]1N2C(=O)[C@@H](NC(=O)[C@H](N)c3ccccc3)[C@H]2SC1(C)C | – | -22.4% (inactive)
O=Cc1ccc(O)c(O)c1O | 18.4 µM (active) | –
CN(C)CCCOc1nn(Cc2ccccc2)c2ccccc12 | 14.6 µM (active) | –
CC(=O)O[C@]1(C(C)=O)CC[C@H]2[C@@H]3C[C@H](C)C4=CC(=O)CC[C@]4(C)[C@H]3CC[C@@]21C | – | -7.61% (inactive)
